This is part of a sample that, as a whole, favours compounds with a hit. Of some 83,000 tested, about 20% had one in any assay.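 Cells were grown in 96-well plates and exposed to the test compound at a single concentration for 48 hours; results are reported as percent growth, with values below 10 considered active.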 Unmarked numbers belong to inactive results. The source made the active and inactive calls.
system: LOX IMVI melanoma; experiment: NCI-60 one-dose screen, 48 h (100 = growth as untreated, 0 = no growth, -100 = all killed); conditions: 10 µM unless noted
Description: Growth inhibition of the LOX IMVI human tumor cell line is measured as a screen for anti-cancer activity. Cells are grown in 96 well plates and exposed to the test compound for 48 hours. Compounds are tested at a single concentration, which is 10^-5 M for most compounds. The reported endpoint is percent growth (GI% or GIPRCNT), where numbers from 0 - 100% represent growth inhibition, and numbers from -100% - 0 represent cell death. For example, a value of 40 represents 60% growth inhibition. A value of 0 means no net growth occurred over the course of the experiment. A value of -40 indicates 40% of cells at the beginning of the experiment died by the end of the experiment. A value of -100 means all cells are dead at the end of the experiment.
NCI-60 Human Tumor Cell Lines Screen was performed using the standard one-dose NCI protocol, which is described in more detail at https://dtp.cancer.gov/discovery_development/nci-60/default.htm.
Compounds with GIPRCNT values below 10 were considered active. Activity score was based on GIPRCNT using the following formula: […]
Score is 0 for GIPRCNT values of 100 or above, 50 for GIPRCNT values of 0, and 100 for GIPRCNT values of -100.

Structure (SMILES) | growth
COc1ccc(NC(=O)Cn2c(=O)sc3c(-c4ccc(Cl)cc4)cc(-c4ccc(Cl)cc4)nc32)cc1 | 91.1%
Clc1nnc2c3ccccc3ccn12 | 109%
c1csc(-c2cnc3nonc3n2)c1 | 62.6%
COc1ncnc2[nH]cc(CN3CCN(c4ccc(F)cc4)CC3)c12 | 106%
COc1cccc(-c2nc3sccn3c2-c2ccnc(NCCN3CCCNS3(=O)=O)n2)c1 | 35%
C[C@@H]1CC2C3CCC4=CC(=O)C=C[C@]4(C)[C@@]3(Cl)[C@@H](O)C[C@]2(C)[C@@]1(OC(=O)c1ccco1)C(=O)CCl (stereo not given in full) | 61.6%
Cc1ccc(OC2=C(C#N)C(=N)N3C(=NN2)Sc2c(C)ccc(C)c23)cc1 | 96.7%
O=C(Nc1ccc(-n2ccc3c(NC(=O)c4ccccc4)nccc32)cc1)c1ccc(N2CCOCC2)c(C(F)(F)F)c1 | 13.4%
O=C1Nc2ccc(Br)cc2/C1=N/c1nc(-c2ccccc2)cs1 | 92%
CCOC(=O)C(Cc1ccccc1)n1c(O)c(/C=N/c2ncc(Cc3ccc(Cl)cc3Cl)s2)sc1=S (stereo not given) | 21%
C=C1C(=O)O[C@H]2[C@H]1CC/C(COC(=O)NCc1cccc(OC)c1)=C\CC[C@@]1(C)O[C@@H]21 | 5.61% (active)
C=C1C[C@@]2(C)C(CC[C@]3(C)C2CC=C2C4CC(C)(C)C[C@@H](OC(=O)/C(C)=C\C)[C@]4(C(=O)O)CC[C@]23C)C(C)(C)C1=O (stereo not given in full) | -65.7% (active)
O=C(Nc1ccncc1)C(=O)c1cn(S(=O)(=O)c2cccc(Cl)c2F)c2ccccc12 | 51.3%
COc1cc(C2C(C#N)=C(N)Oc3cc4c(cc32)OCO4)cc2c1OCO2 (stereo not given) | 38.3%
COc1cc2ncnc(Nc3ccc(S(=O)(=O)Nc4cc(C)on4)cc3)c2cc1OCCCN1CCN(c2ccc([N+](=O)[O-])cc2)CC1 | 96.1%
CCCCc1nc(Cl)c(C2CC(c3ccc(S(N)(=O)=O)cc3)=NN2c2ccc(C#N)cc2)[nH]1 (stereo not given) | 86.6%
Cc1c(C(=O)CCl)c(=O)n(-c2ccccc2)n1C | 62%
COc1ccc(/C=C/c2nc(NCCCN(C)C)c3ccccc3n2)cc1 | -67.1% (active)
Cc1cccc(/C=N/n2c(-c3ccc(Cl)cc3)nc3c(Br)cc(Br)cc3c2=O)c1 | 52.6%
CCCCCc1c(C)[nH]c(/C=C2\N=C(c3ccc[nH]3)C=C2Oc2ccc(OC)cc2)c1C | -71.9% [100 µM] (active)

Structure (SMILES) | growth
COc1ccc(C2=NNC(c3ccc(Oc4nc5c(c(=O)n(C)c(=O)n5C)n4C)c(OC)c3)C2)cc1 (stereo not given) | 91.4%
COc1nccc2c(Sc3ccccc3)nc(N)nc12 | 107%
CCN(CC)CCCC(C)Nc1ccnc2ccc(Oc3ccccc3)cc12 (stereo not given) | 36.4%
COc1ccc(/C=N/NC(N)=S)c(OC)n1 | 102%
CCOC(=O)C#Cc1c(C(=O)OCC)nnn1[C@@H]1O[C@H](COC(C)=O)[C@@H](OC(C)=O)[C@H]1OC(C)=O | 85.8%
CCCCCCCC/C=C/CCCCCCCC1=NC(C)(C)CN1c1ccccc1 | 85.3%
CS(=O)(=O)c1ccc(C(=O)Nc2ccc(Cl)c(-c3ccccn3)c2)c(Cl)c1 | 16%
N=c1nc(N2CCCCC2)cc(N)n1O | 110%
CCN(CC)c1ccc(/C=N/N=C(N)N)cc1 | 55.5%
Cc1ccccc1NC(=O)c1sc2nc3c(cc2c1N)C(=O)CCC3 | 47.4%
CS(=O)(=O)c1ccc(C(=O)N/N=C/c2cccc3ccccc23)cc1 | 72.4%
COC(=O)c1ccc2c(c1)nc(-c1cc3ccccc3[nH]c1=O)n2-c1cc(C(C)(C)C)[nH]n1 | 11.2%
O=c1c2cc(Br)cc(Br)c2nc(-c2ccc(Cl)cc2)n1/N=C/c1cccc(F)c1 | 62.4%
CCS(=O)(=O)Nc1cccc(Nc2c3cccc(C)c3nc3c(C)cccc23)c1OC | 12.8%
NC(N)=NC1CCCCC1 | 91.6%
CCNC(=O)c1ccc2c(c1)nc(-c1ccc(Cl)cc1)n2-c1cc(C(C)(C)C)[nH]n1 | 33.1%
CCCCCCCCCCCCCC1=NC(C)(C)CN1C(C)C | -74.1% (active)
COc1cc(/C=N/NC(=O)Cn2c(-c3ccc(C)o3)nc3ccccc32)ccc1OCc1ccccc1 | 88.1%
Cc1cccc2nc3ccccc3c(Nc3ccc(NS(C)(=O)=O)cc3)c12 | 33.8%
O=c1c2cc(Cl)ccc2oc2ccc(OCCCCCN3CCCCCC3)cc12 | 73.2%

— PubChem BioAssay (NCI)
